A selection: hits, their analogues and other compounds. The true share with any hit is near 7.3%.
Rab9 prom act: qHTS Assay for Rab9 Promoter Activators | Huh7 Rab9 promoter-luciferase reporter, luminescence, 24 h | Potency, µM (highest dose often 9.22 µM), for the others: at the top dose activation, negative = inhibition, usual class: activators | actives 2.8% (n = 320,000) | AID 485297, 2010; note: % of control where 0% means no effect; nearly all actives have a fitted effect of over 60% in size
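Measured in stably transfected Huh7 cells bearing a Rab9 promoter–luciferase construct: 24 h compound treatment at 37 °C, followed by luminescence detection.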
FLuc modulator: qHTS profiling assay for firefly luciferase inhibitor/activator using purifed enzyme and Km concentrations of substrates (counterscreen for miR-21 project) | Luciferin 4-monooxygenase (Photinus pyralis), P08659 | purified FLuc, Km substrates, luminescence inhibition | Potency, µM (series often up to 57.5 µM), for the others: top-dose activity change, negative = inhibition, actives largely listed as inhibitors | actives 6.9% (n = 360,000) | AID 588342, 2011;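 note: plate controls were vehicle for no effect and reference inhibitor for full effect; nearly all actives have a fitted effect of over 55% in size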
Target sequence (P08659 whole entry, looked up): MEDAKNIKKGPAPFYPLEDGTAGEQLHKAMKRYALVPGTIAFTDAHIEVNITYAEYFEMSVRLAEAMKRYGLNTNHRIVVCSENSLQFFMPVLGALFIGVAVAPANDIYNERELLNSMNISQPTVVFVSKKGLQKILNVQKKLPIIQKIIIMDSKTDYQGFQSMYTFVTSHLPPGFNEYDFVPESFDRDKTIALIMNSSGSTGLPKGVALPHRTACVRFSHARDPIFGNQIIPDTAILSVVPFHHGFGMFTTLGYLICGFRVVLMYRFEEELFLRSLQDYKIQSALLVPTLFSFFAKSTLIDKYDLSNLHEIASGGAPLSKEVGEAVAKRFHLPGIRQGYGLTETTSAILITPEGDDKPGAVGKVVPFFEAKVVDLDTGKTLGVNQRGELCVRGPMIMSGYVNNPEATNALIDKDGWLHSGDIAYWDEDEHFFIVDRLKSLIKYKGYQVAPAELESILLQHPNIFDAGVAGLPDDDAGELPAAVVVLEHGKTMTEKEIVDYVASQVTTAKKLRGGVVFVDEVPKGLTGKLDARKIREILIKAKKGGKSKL
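Purified P. pyralis luciferase (10nM final) with 10uM D-luciferin and 10uM ATP (Km levels) in 50mM Tris acetate pH 7.5, 10mM Mg acetate, 0.01% Tween-20, 0.05% BSA; qHTS 6-point titration, ~60 µM downward; luminescence read.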
uPA generation: qHTS for Inhibitors of Cell Surface uPA Generation; cell surface uPA generation assay, qHTS; Potency, µM (highest dose often 38.3 µM), inactives show top-dose activity change, negative = inhibition, hits mostly inhibitors; actives 0.31% (n = 330,000); AID 540303, 2011; active = well fitted inhibition curve with a large enough effect; inconclusive = small, poorly fitted or top-dose-only effect; inactive = no such curve, though single readings can be large or run the other way; tested in mouse RAW 264.7 cells; note: % is set by controls: 0 for no effect and ±100 for the full control effect; nearly all actives have a fitted effect of over 55% in size
ELG1 genotoxic: qHTS screen for small molecules that induce genotoxicity in human embryonic kidney (HEK293T) cells expressing luciferase-tagged ELG1; actives 1.3% (n = 330,000); HEK293T ELG1-luciferase reporter, luminescence, 16 h; AID 504466, 2011; Potency, µM (doses to about 46 µM), inactives show at the highest dose activity change, positive = activation, most hits filed as activators; note: % of control where 0% means no effect; nearly all actives have a fitted effect of over 60% in size
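After overnight (16 hr) compound treatment at 37 °C, ELG1-luciferase HEK293T cells were lysed with ONE-Glo; luminescence quantified 30 min later at room temperature.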
SMN2 splice enh: qHTS Assay for Enhancers of SMN2 Splice Variant Expression; HEK293 SMN2-luciferase splicing reporter, luminescence, 30-36 h; Potency, µM (doses to about 46.1 µM), for the others: at the top dose activity change, positive = activation, usual class: activators; actives 2.8% (n = 210,000); AID 1458, 2008; note: % of control where 0% means no effect; nearly all actives have a fitted effect of over 55% in size
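qHTS luciferase splicing reporter: luminescence rises when SMN2 exon 7 is included in transfected HEK293 cells. Compound exposure lasted 30-36 h at 37C, with 4.5 mM final sodium butyrate as control, followed by a ONE-Glo read.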
NPC1 promoter act: qHTS Assay for NPC1 Promoter Activators | AID 485313, 2010 | Potency, µM (highest dose often 9.22 µM), for the others: at the top dose activation, most hits filed as activators | actives 2.4% (n = 320,000) | Huh7 NPC1 promoter luciferase reporter, 24 h; note: % of control where 0% means no effect; nearly all actives have a fitted effect of over 60% in size
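Huh7 reporter cells (NPC1 promoter driving luciferase) are dosed with compound for 24 h at 37 °C, 5% CO2; luciferase detection reagent is then added and luminescence measured after 10 min at ambient temperature.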
Starred values were filed as active, the others as inactive; ? = inconclusive; / = no result given; [ ] = dose if it differs, or a comment. Unless noted, calls come from the whole dose curve; as a rule, active = well fitted curve in the direction sought with a large enough effect; inconclusive = small, poorly fitted or top-dose-only effect, or another doubt; inactive = no such curve, though single readings can be large; an effect the other way counts as inactive or inconclusive. Potency is the fitted concentration of half-maximal effect.

SMILES	Rab9 prom act	FLuc modulator	uPA generation	ELG1 genotoxic	SMN2 splice enh	NPC1 promoter act
Cc1ccc(S(=O)(=O)c2cn(Cc3cccc(F)c3)c3cc(N4CCCC4)c(F)cc3c2=O)cc1	/	-3%	/	/	/	/
Cc1c(C(=O)OCC(=O)N2C(C)CCCC2C)oc2ccccc12 (stereo not given)	?	17µM*	12%	?	/	?
COc1ccc([C@H]2CC(=O)C=C(c3cccc(OCc4ccccc4)c3)C2)cc1	-1%	1%	7%	-3%	/	0%
CCCCN(C)CCNC(=O)c1nn(-c2ccc(OC)c(Cl)c2)c(=O)c2c1c1ccccc1n2C	/	3%	/	/	-2%	/
Cc1ccc(-n2ncc3c(SCC(N)=O)ncnc32)cc1C	3.2µM*	5.4µM*	3%	?	/	4µM*
COc1ccccc1C(=O)Nc1cc(-c2cccc(Br)c2)nn1-c1ccccc1	/	-14%	/	/	/	/
CCn1c(SCC(=O)Nc2ccccc2Cl)nnc1C1CC1	-1%	1%	3%	7%	/	-5%
Cc1ccccc1-c1nnc(SCc2ccccc2F)o1	3.5µM*	1.9µM*	/	?	13µM*	3.2µM*
CCC(C)NC(=O)COCc1cc(-c2ccc3c(c2)OCO3)on1 (stereo not given)	-2%	?	2%	2%	/	6%
CN(C(=O)COc1ccc([N+](=O)[O-])cc1)C1CCS(=O)(=O)C1 (stereo not given)	-2%	0%	2%	-1%	/	1%
N#Cc1c(SCC(=O)Nc2nncs2)sc2c(O)cc(=O)[nH]c12	1%	4%	-1%	-2%	/	-7%
COC(=O)c1ccc(NC(=S)N2CCCC2)cc1	-3%	4%	-4%	-8%	11%	0%
C=CCN1C(=O)/C(=C\C(C)=C\c2ccccc2)SC1=S	1%	8.5µM*	2%	?	/	14%
COc1ccc(-c2cc(C(=O)NCCN3CCOCC3)c3ccccc3n2)cc1	1%	17µM*	0%	-1%	-6%	0%
CC(=O)NC1=NC(=O)/C(=C/c2cc(C)n(-c3ccc(NC(C)=O)cc3)c2C)S1	?	5.4µM*	-16%	-4%	12%	?
CCn1c(CNC(=O)C23CC4CC(CC(C4)C2)C3)nnc1SCC(=O)Nc1ccc(F)cc1	/	1%	/	/	-8%	/
Oc1ccc(Nc2nc(-c3ccc(O)cc3)cs2)cc1	-1%	7.6µM*	/	8.2µM*	22µM*	1%
Cc1cccc(NC(=O)/C(C#N)=C/c2ccc[nH]2)c1C	4µM*	-12%	?	?	/	?
CCn1nc(C(=O)N[C@@H](CCSC)c2nc3ccccc3[nH]2)c2ccccc2c1=O	0%	11µM*	0%	16%	18%	2%
CCOC(=O)Cn1cc(C(=O)c2cccs2)c2ccccc21	-5%	?	3%	-2%	0.14µM*	2%
N#C/C(=C\c1cc(Br)c(O)c(Br)c1)c1nc2ccccc2c(=O)[nH]1	/	15µM*	/	/	-7%	/
CO[C@@H]1/C=C\O[C@]2(C)Oc3c(C)c(O)c4c(O)c(c(CN5CCN(C)CC5)c(O)c4c3C2=O)NC(=O)/C(C)=C\C=C[C@@H](C)[C@@H](O)[C@H](C)[C@@H](O)C(C)[C@H](OC(C)=O)[C@@H]1C (stereo not given in full)	/	/	/	/	-11%[9.22 µM]	/
Cc1ccc(C(=O)CSc2nnc(COc3cccc(C)c3)o2)cc1	3%	-13%	-3%	0%	?	-4%
COc1ccc(-c2cn3cccnc3n2)cc1F	?	8.5µM*	-9%	?	16µM*	?
COc1cccc(NC(=O)CCC(=O)Nc2ccc3nc(N4CCOCC4)cc(C)c3c2)c1	2.5µM*	6µM*	-1%	13%	/	?
SMILES	Rab9 prom act	FLuc modulator	uPA generation	ELG1 genotoxic	SMN2 splice enh	NPC1 promoter act
O=C(NCCc1ccccn1)c1cc2ccccc2o1	?	?	2%	?	/	3.5µM*
COC(=O)Cc1ccc(NC(=S)N2CCCC(C)C2)cc1 (stereo not given)	?	1.5µM*	-1%	?	?	24%
CCN(CC)C(=O)C1CCCc2c1[nH]c1ccc(Cl)cc21 (stereo not given)	16%	1%	-11%	-5%	3.5µM*	-5%
COc1ccccc1N1CCN(/N=C/c2ccc(O)c(O)c2)CC1	-21%	?	-17%	?	?	-28%
Cc1cc(C)n(CCc2nc3c4ccccc4nc(N4CCN(c5ccccc5F)CC4)n3n2)n1	/	-1%	/	/	1%	/
CC(=O)Nc1cccc(NC(=O)Nc2ccc(F)cc2F)c1	1%	?	6%	4%	71%	-1%
COc1ccc(S(=O)(=O)c2ccc(OC)cc2)cc1	-5%	0%	-3%	4%	-12%	-3%
O=C(NCCc1ccc2c(c1)OCCO2)c1ccccc1F	29%	?	-4%	16%	-9%	?
Cc1ccc(C(=O)c2oc3ccccc3c2NC(=O)c2cc(-c3ccccc3)on2)cc1F	/	-1%	/	/	/	/
Clc1ccc(OCc2nnc(-c3ccccc3Br)o2)c(Cl)c1	4µM*	6µM*	-24%	?	?	3.2µM*
O=C(CCN1C(=O)c2ccccc2C1=O)N1CCOCC1	-8%	5%	1%	3%	?	-4%
CCCNC(=O)c1oc2ccc3c(c2c1C)C(O)CC(C)(C)O3 (stereo not given)	20%	-8%	-4%	9%	/	7%
N#Cc1ccsc1NC(=O)COC(=O)c1ccc2ccccc2c1	0.45µM*	11µM*	2%	?	?	?
Cc1occc1C(=O)N/N=C/c1cccs1	?	?	-6%	11%	25%	?
CCn1cnc2cc(NCc3nc4ccccc4n3Cc3ccccc3)ccc21	2.8µM*	5.4µM*	-6%	?	?	3.5µM*
Cc1ccc(-n2c(C)cc(/C=c3/sc4nc5ccccc5n4c3=O)c2C)cc1	-28%	1.2µM*	8%	-1%	-79%	-22%
CCOC(=O)c1sc(NC(=O)c2cc(-c3ccc(C)cc3)nc3ccccc23)c(C#N)c1C	-14%	12µM*	3%	-6%	-78%	-3%
CCCCCn1cnc2c(sc3nc4c(cc32)CSC(C)(C)C4)c1=O	3.2µM*	3.8µM*	5%	?	19%	3.5µM*
Cc1ccc(NC(=O)C2Cc3ccccc3C(=O)O2)cc1 (stereo not given)	?	?	5%	?	89%	?
CC(C)NC(=O)CSc1nc(-c2ccccc2)cs1	2.5µM*	19µM*	-20%	17%	?	?
c1ccc(CN=C2NN=C(c3ccccc3)CS2)cc1	4.5µM*	19µM*	0%	6%	?	?
Cc1cccc(N2C(=O)CSC23C(=O)N(CC(=O)NCCc2ccccc2)c2ccccc23)c1 (stereo not given)	/	-1%	/	/	/	/
Cc1csc(NC(=O)CSc2ncc(-c3ccccc3)[nH]2)n1	-2%	?	6%	6%	6%	8%
CCOc1ccc(OCc2cccc(C(=O)N/N=C/c3cccnc3)c2)cc1	0.1µM*	1.5µM*	-9%	0.23µM*	0.13µM*	0.1µM*
CCOC(=O)c1sc(NC(=O)c2cccnc2)nc1C	25%	15µM*	-1%	?	-2%	16%
O=C(Nc1cccnc1Cl)c1noc2c1CCc1ccccc1-2	3.2µM*	?	14%	27%	/	2.5µM*
Cc1noc(C)c1S(=O)(=O)N(CC(=O)Nc1ccc(F)cc1F)c1ccc(C(C)C)cc1	/	-3%	/	/	-41%	/

Bioassay records deposited in PubChem by National Center for Advancing Translational Sciences (NCATS).
